# MITF primary = human MITF inhibition, primary screen; inhibition, % at 2.6 µM; AID 1259374; AlphaScreen MITF homodimerization, bead proximity signal; actives 0.91% (n = 650,000); O75030; in the data active = inhibition above about 50%;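 note: 0% = vehicle wells with protein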
# GPR151 activ = activates the human receptor GPR151; Q8TDV0; PathHunter beta-arrestin GPR151 cells, luminescence; activation, % at 11.2 µM; actives 1% (n = 650,000); AID 1508602; in the data active = activation above about 4.9%;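 note: 0% = median of compound wells and 100% = cells with positive control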
# TEAD-YAP inh = TEAD-YAP interaction inhibition | HEK-TIYL cells, TEAD-Gal4/YAP UAS-luciferase luminescence | inhibition, % at 9.12 µM | actives 1.4% (n = 640,000); in the data active = inhibition above about 32%;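 note: 0% = median of test compound wells and 100% = reference inhibitor wells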
# FBW7 activator = activators of human E3 ligase FBW7; actives 0.13% (n = 650,000); Q969H0; normalized activity (activation), % at 26.1 µM; AlphaScreen FBW7–phospho-cyclin E peptide binding, activator screen; in the data active = normalized activity above about 1.9%;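 note: purified mutant Fbw7 with reduced substrate affinity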
# Target sequence (Q969H0 whole entry, looked up): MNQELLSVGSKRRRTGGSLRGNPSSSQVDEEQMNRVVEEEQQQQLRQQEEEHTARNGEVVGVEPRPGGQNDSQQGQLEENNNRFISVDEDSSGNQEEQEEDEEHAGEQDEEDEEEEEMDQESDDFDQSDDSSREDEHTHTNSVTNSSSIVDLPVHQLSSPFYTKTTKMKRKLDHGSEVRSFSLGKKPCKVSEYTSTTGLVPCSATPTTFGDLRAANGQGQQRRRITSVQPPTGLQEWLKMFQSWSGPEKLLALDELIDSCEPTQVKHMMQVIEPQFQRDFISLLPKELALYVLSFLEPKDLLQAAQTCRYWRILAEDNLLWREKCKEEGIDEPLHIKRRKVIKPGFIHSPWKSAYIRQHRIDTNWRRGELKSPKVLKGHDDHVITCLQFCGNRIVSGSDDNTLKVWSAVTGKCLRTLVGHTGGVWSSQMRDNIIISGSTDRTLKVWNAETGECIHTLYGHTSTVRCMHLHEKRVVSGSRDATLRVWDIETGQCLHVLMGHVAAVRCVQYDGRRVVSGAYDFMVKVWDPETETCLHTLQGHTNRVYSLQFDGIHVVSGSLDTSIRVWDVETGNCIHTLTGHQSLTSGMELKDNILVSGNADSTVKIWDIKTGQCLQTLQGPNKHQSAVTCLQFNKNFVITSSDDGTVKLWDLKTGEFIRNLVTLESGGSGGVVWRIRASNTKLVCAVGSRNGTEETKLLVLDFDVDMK
# * marks the source's active call; other numbers are inactive results. A selection: hits, their analogues and other compounds. The true share with any hit is near 3.5%.
SMILES,MITF primary,GPR151 activ,TEAD-YAP inh,FBW7 activator
COc1cccc(/C=N\Nc2cc(C)nc(-c3ccccc3O)n2)c1O,8.2,0.4,39.2*,0.0
Cc1cc(CNC(=O)CC2C(=O)NCCN2Cc2cccc(F)c2)nn1C (configuration not stated),2.6,-1.0,6.1,0.1
CC(NC(=O)Nc1ccc(Cl)c(Cl)c1)C1CCCO1 (configuration not stated),17.2,-1.7,-48.8,1.9*
CC(Nc1ncnc2sccc12)c1ccccc1 (configuration not stated),-4.0,3.0,53.0*,-0.1
C/C(=N\NC(=O)c1cc(-c2ccncc2)nc2ccccc12)c1ccc(C#N)cc1,7.5,-0.3,41.5*,0.0
Cc1ccccc1NC(=O)CSc1nc2cc3c(cc2cc1C#N)OCCO3,7.5,0.2,57.6*,0.0
CCCNC1=C(N(C(C)=O)c2cccc(F)c2)C(=O)c2ccccc2C1=O,6.8,-5.5,93.3*,-0.3
OC1CCN(c2ncn(-c3ccc(Nc4nccc(-c5cccc(N6CCOCC6)c5)n4)cc3)n2)CC1,-9.1,0.7,81.8*,0.1
CCN1CCN(c2ncn(-c3ccc(Nc4nccc(-c5cccc(N6CCOCC6)c5)n4)cc3)n2)CC1,7.2,-0.3,55.0*,-0.1
O=C(OCc1ccccc1)N1CCN2C(=O)[C@H]3CCCN3C(=O)[C@H]2C1,-0.6,1.7,-5.5,-0.4
O=C1CCCN1CCCNc1nc(N2CCCC2CO)nc2c1ncn2-c1ccsc1 (configuration not stated),12.4,-0.7,41.7*,0.0
N#CC(C#N)C(C#N)(C#N)C1CCC/C(=C\c2ccco2)C1=O (configuration not stated),80.8*,1.9,-1.7,-0.7
Cc1[nH]c2ccc(CNC(=O)Cn3c(C)nc4ccccc43)cc2c1C,13.4,0.4,50.1*,-0.1
COc1cccc(N=c2c([N+](=O)[O-])nn(-c3ccc(Cl)cc3)n2O)c1,1.5,-0.4,9.5,-0.4
COc1cc(C=Nc2ccc(F)cc2)ccc1OC(C)=O,4.3,0.9,-4.2,-0.2
Cc1nc2ccccc2c(=O)n1C,13.3,-1.5,0.2,0.1
C/C(=N\NC(N)=O)c1ccc(O)c(O)c1O,85.9*,3.4,4.6,-0.3
COc1ccc(NC(=O)c2cc(S(=O)(=O)N3CCN(c4ccccn4)CC3)ccc2F)cc1,6.5,3.5,6.7,1.9*
C=CCn1c(NCCc2ccccc2)nc2c1c(=O)n(C)c(=O)n2C,-17.9,0.9,36.8*,-0.1
CCOc1ncccc1C(=O)Nc1ccc2c(C)cc(=O)oc2c1,5.3,-1.1,-3.4,0.2
O=C(CSc1ccc2nnc(-c3cccc(F)c3)n2n1)Nc1ccccc1F,0.1,0.3,4.1,-0.2
Cc1ccc(C)c(NC(=O)C2(C)CC3c4ccccc4C2c2ccccc23)c1 (configuration not stated),11.2,1.4,3.9,0.2
COc1ccc(-n2ncc3c(Nc4cccc5c4CCCC5)ncnc32)cc1,-3.8,0.7,47.1*,-0.2
Brc1cccc(CN2CCOCC2)c1,-4.2,0.7,0.2,-0.1
c1ccc(-c2cn3c4c(nnc3n2)CCCC4)cc1,18.1,-0.8,43.7*,-0.2
SMILES,MITF primary,GPR151 activ,TEAD-YAP inh,FBW7 activator
O=C(NNC(=O)c1nn(-c2ccc(Cl)cc2)cc1O)c1ccc2ccccc2n1,69.4*,-2.1,65.2*,-1.0
COc1cc(Br)ccc1OCC(=O)N/N=C(\C)c1ccccc1O,-3.8,0.1,4.7,-0.1
CC(=O)N1C(=O)/C(=C2\SC(=S)N(C(C)C(=O)O)C2=O)c2ccccc21 (configuration not stated),-12.0,-1.3,-1.8,-0.1
Cc1cc(C)c2c(c1)[C@@H]1C=CC[C@@H]1[C@H](c1ccc(C(=O)O)cc1)N2,8.5,-1.4,16.5,-0.1
Nc1nc(SCC(=O)NC2CCCCCCC2)n[nH]1,2.0,1.8,2.8,0.1
CCOc1cccc(C(=O)Nc2nnc(COc3ccc(C(C)CC)cc3)s2)c1 (configuration not stated),1.1,0.4,1.1,0.1
COc1ccc2nc3sc(C(=O)N4CCN(c5ccccc5OC)CC4)c(N)c3cc2c1,0.0,-0.9,-2.3,0.1
C=CC(=O)Nc1ccc(Br)c(C)c1,3.7,-1.2,62.3*,0.1
COc1ccc(-c2nc(C(N)=O)c3[nH]c(=O)n(-c4ccc(Cl)cc4)c3n2)cc1O,5.9,0.3,51.5*,-0.2
Cc1cccc(C(=O)Nc2ccc(N3CCN(C(=O)C(C)C)CC3)cc2)c1,-10.3,0.4,-4.7,0.0
COc1ccc(NC(=O)C2(C)CC3c4ccccc4C2c2ccccc23)cc1 (configuration not stated),7.9,1.5,-0.5,1.9*
CCSC1=C(C#N)C(c2ccc(Cl)cc2)CC(=O)N1 (configuration not stated),4.0,-0.1,-1.8,0.0
O=C(C[n+]1cccc2ccccc21)c1ccccc1,10.6,-2.7,-6.8,0.1
O=[N+]([O-])c1ccc(C(Nc2nccs2)c2ccc3cccnc3c2O)cc1 (configuration not stated),18.0,-0.5,26.9,-1.8
CN(CC(=O)NC1CCCCCC1)S(=O)(=O)c1cc2c(cc1Cl)NC(=O)CO2,-0.2,-0.1,1.4,0.1
O=C(O)C1CCCCC1C(=O)Nc1ccc2c(c1)OCCO2 (configuration not stated),18.9,-1.3,61.7*,0.4
Cc1ccc(C(NC(=O)C2CCCCC2)c2ccc3cccnc3c2O)cc1 (configuration not stated),30.5,1.6,33.9*,-0.5
CC1=NN(C(=S)c2ccccc2)C(C)(O)C12CC2 (configuration not stated),1.6,-3.2,33.0*,-0.1
CCOC(=O)N1CCN(C(=O)c2sc3ncn(CC(=O)N4CCOCC4)c(=O)c3c2C)CC1,2.7,-1.1,6.2,0.3
CCOC(=O)C1=C(C)N=c2s/c(=C\c3ccc(N4CCCCC4)o3)c(=O)n2C1c1ccccc1OC (configuration not stated),-1.8,-1.2,2.1,-0.1
CCOc1ccc(CC(=O)NCc2ccccc2)cc1,-1.9,0.5,37.4*,-0.1
CCOc1ccc(S(=O)(=O)Nc2cc(OC)c(Cl)cc2OC)cc1,4.9,-0.2,62.6*,-0.1
CN1C(=O)N(C)C(c2ccccc2Cl)C2=C1CC(C)(C)CC2=O (configuration not stated),0.9,0.8,-1.3,-0.2
N#Cc1ccc2c(c1)N(Cc1ccc(F)cc1)C(=O)C1CCCN21 (configuration not stated),3.0,0.7,1.7,0.1
Cc1ccc(CSc2nnc3c(n2)OC(c2ccc(OCC(=O)O)cc2)Nc2ccccc2-3)cc1 (configuration not stated),9.6,-0.5,-8.8,0.1
COc1cccc(Nc2nc(-c3ccc(OC)cc3OC)cs2)c1,7.0,0.8,63.9*,-0.1
O=C(OCc1cc(=O)oc2cc(O)c(O)cc12)c1cc(Cl)ccc1[N+](=O)[O-],64.0*,0.7,5.8,0.0
CCN(CC)c1ccc(C(=O)c2ccc(N(CC)CC)cc2)cc1,1.2,2.1,33.8*,0.2
COc1ccc(-n2nc(C(=O)NCC(=O)NCCc3ccc(OC)c(OC)c3)c3ccccc3c2=O)cc1Cl,7.6,-1.3,37.7*,0.0
O=C(Nc1ccc(-c2nc3ccccc3s2)cc1)C(F)(F)F,0.4,-6.5,67.4*,-0.2
